In PubChem BioAssay AID1259370 (Center for Chemical Genomics, University of Michigan, 2018):
The campaign covered roughly 94,000 compounds. About 680 (0.72%) were called active. The sample as a whole holds a higher share of actives than the screen did. A number with no mark means an inactive call. Cut-off read from the data, not from the text of the source: active = z-score above about 3.2; inactive = the rest.

target: M-phase inducer phosphatase 2 (Homo sapiens) + Cyclin-dependent kinase 2 (Homo sapiens) + Cyclin-A2 (Homo sapiens) (UniProt P30305+P24941+P20248); assay: primary biochemical HTRF screen for blockers of M-phase inducer phosphatase 2 binding to CDK2/cyclin A (AID 1259370); conditions: HTRF CDC25B-CDK2/CyclinA binding, anti-His/anti-Flag; active compounds read high

| SMILES | z-score |
| --- | --- |
| CCOc1ccccc1Nc1nc2ccc(Cl)cc2n2nnnc12 | -2.08 |
| NC(=O)C1CCN(CC(O)COc2ccc(Cl)c(Cl)c2)CC1 (stereo unspecified) | -0.09 |
| CCC(C)NC(=O)C1CCN(C(=O)c2sccc2-n2cccc2)CC1 (stereo unspecified) | -1.11 |
| CCCCn1c2ccccc2c2nc3ccccc3nc21 | 19.8 (active) |
| CCCc1cc(-c2n[nH]c(C)c2-c2ccc3c(c2)OCCO3)c(O)cc1O | 1.36 |
| Cc1ccc2oc(-c3ccc(C)c(N)c3)nc2c1 | -1.15 |
| COc1ccc(C2CC(=O)N3CN(c4ccccc4OC)CSC3=C2C#N)c(OC)c1 (stereo unspecified) | 8.02 (active) |
| CCSc1ncc(Cl)c(C(=O)Nc2nc(C)c(C(=O)OCC(C)C)s2)n1 | -1.22 |
| CC1CCN(c2cc(NCC(=O)O)c3c4c(onc24)-c2ccccc2C3=O)CC1 | 13.8 (active) |
| Nc1ncnc2nc(SCC(=O)NCc3ccco3)[nH]c12 | -1.28 |
| CCN(CC)S(=O)(=O)c1nnc(NC(=O)C(C)C)s1 | -1.69 |
| Cn1c(=O)n(C)c2cc(S(=O)(=O)Nc3ccc(F)cc3)ccc21 | -0.14 |
| COc1ccc(C2CC(=O)c3cc(-c4nc(-c5ccc(F)cc5)cs4)c(=O)[nH]c3C2)cc1 (stereo unspecified) | -1.13 |
| CCOC(=O)CNC(=O)N1CCCC1c1ccco1 (stereo unspecified) | -1.79 |
| COC(=O)C1=C(C)NC2=C(C(=O)c3ccccc32)C1c1ccc(OC)cc1 (stereo unspecified) | 1.16 |
| CCN(CC)c1nc2c(s1)C(=O)NCC(C)(C)C2 | -0.63 |
| O=S(=O)(NCc1ccccc1)c1ccc(-c2ccc(S(=O)(=O)NCc3ccccc3)cc2)cc1 | -0.47 |
| COc1ccc(S(=O)(=O)NC(C)c2nc(-c3ccc(C)cc3)no2)cc1 (stereo unspecified) | -1.34 |
| COc1cc(C2CC(=O)N3CN(c4ccccc4)CSC3=C2C#N)ccc1O (stereo unspecified) | 0.52 |
| O=C(COc1ccc(Cl)cc1)Oc1ccc2ccccc2c1 | -1.03 |
| Cc1nc(-n2cnc3ccccc32)c2c3c(sc2n1)CCC3 | -2.24 |

| SMILES | z-score |
| --- | --- |
| Cc1nc2ncnn2c(Sc2ccc(N)cc2)c1C | 3.58 |
| CCOC(=O)N1CCN(CC(O)COc2ccc(OC(F)(F)F)cc2)CC1 (stereo unspecified) | 11.1 (active) |
| O=C(CSc1ncnc2nc[nH]c12)c1ccc(O)c(O)c1 | 2.58 |
| COc1ccc(-c2csc(-c3cc4c([nH]c3=O)CC(c3ccco3)CC4=O)n2)cc1F (stereo unspecified) | 12.9 (active) |
| O=C1C2N=NN(Cc3cccc(F)c3)C2C(=O)N1c1ccccc1 (stereo unspecified) | 0.2 |
| CCOC(=O)c1c(NC(=O)Nc2cccc(Cl)c2)sc2c1CCCC2 | -0.86 |
| Cc1ccc(S(=O)(=O)c2nc(S(C)(=O)=O)sc2N2CCN(CCO)CC2)cc1 | -2 |
| CCOC(=O)N1CCN(S(=O)(=O)c2ccc(-n3cnnn3)cc2)CC1 | -0.58 |
| Cc1cc(=O)nc2c3ccccc3n(CC(=O)NC3CCC(C)CC3)n12 (stereo unspecified) | -1.08 |
| O=C(c1cccnc1)N(c1cc2sc(=O)oc2c2ccccc12)S(=O)(=O)c1ccccc1 | 12.3 (active) |
| N#CC1=C(N)OC2=C(C(=O)CCC2)C1c1cccc(O)c1 (stereo unspecified) | -0.34 |
| CN1C(=O)c2ccccc2C(C(=O)Nc2ccc3c(c2)OCO3)C1c1cn(C)c2ccccc12 (stereo unspecified) | -2.4 |
| Cc1nc2c3ccccc3n3c(CCCC(=O)N4CCC(C(N)=O)CC4)nnc3n2n1 | 0.97 |
| COc1ccc2cc3c(N)nn(C(=O)Cn4c(=O)oc5ccccc54)c3nc2c1 | -0.84 |
| Clc1ccc(N2CCCC2)nn1 | 0.42 |
| C=CCN1C(=O)/C(=C/c2ccc(OC(=O)C34CC5CC(CC(C5)C3)C4)c(OC)c2)SC1=S | -2.28 |
| COc1ccc(-n2cnc3cc(NCc4ccco4)ccc32)cc1 | -1.6 |
| COc1ccc(C2=NS(=O)(=O)N(C)C(C(=O)N3CCN(C(=O)c4ccco4)CC3)=C2)cc1 | -0.02 |
| CCC(C)N(CCNC(=O)Nc1cn(C)c(=O)c2ccccc12)Cc1ccco1 (stereo unspecified) | 12.3 (active) |
| N#CC1=C2SCN(c3ccc(F)cc3)CN2C(=O)CC1c1ccc(Br)cc1 (stereo unspecified) | 2.31 |
| Cc1c(C)c2cc3c4c(oc3c(C)c2oc1=O)CCCC4 | 0.16 |

| SMILES | z-score |
| --- | --- |
| C#CCSc1nc2c(c(=O)[nH]1)C(c1ccc(O)c(O)c1)CC(=O)N2 (stereo unspecified) | 19 (active) |
| CCOC(=O)N1CCC(c2cc(=O)n(-c3ccccc3)[nH]2)CC1 | 7.05 (active) |
| C=CCN(Cc1nc(-c2ccc(C)cc2)no1)S(=O)(=O)c1ccc(Br)cc1 | -1.17 |
| O=C(Nc1ccc(F)cc1)N1CCC(n2c(=O)[nH]c3ccccc32)CC1 | -3.87 |
| Cc1nc(C)c(C(=O)Nc2nnc(CC(C)C)s2)s1 | -0.08 |
| CCCCN(CC)C(=O)c1nn(C)c2c1COc1ccccc1-2 | -1.21 |
| Cc1cc(C)c2c(n1)nn1c(C)c(CCC(=O)NCCCN3CCCC3=O)c(C)nc21 | -0.15 |
| CCCc1c(C)nc2ncnn2c1Nc1ccc(CC)cc1 | -2.22 |
| CCN1CCCC1CNC(=O)c1sc2nc(C)cc(C)c2c1-n1cccc1 (stereo unspecified) | -0.15 |
| COc1ccc(COC(=O)C2=C(C)NC3=C(C(=O)CCC3)C2c2ccc(Br)cc2)cc1 (stereo unspecified) | -0.5 |
| Cc1cc(C(=O)O)c2cc(Br)ccc2n1 | -1.02 |
| Cc1ccc(NS(=O)(=O)C2CCS(=O)(=O)C2)cc1Cl (stereo unspecified) | -1.16 |
| COc1ccc(N2C(=O)CSC2c2cc(Br)ccc2OC)cc1 (stereo unspecified) | -0.41 |
| C=CCN(c1ccccc1)S(=O)(=O)c1cc(Br)cc2c1N(C(C)=O)C(C)C2 (stereo unspecified) | 0.27 |
| N#Cc1c(N)nc2c(c1-c1ccco1)CCCC2 | 19.4 (active) |
| Cc1ccc(CSc2nc(-c3ccccc3)c(C#N)c(=O)[nH]2)cc1 | -0.77 |
| Cc1c(C=O)c(=O)oc2c3c4c(cc12)CCCN4CCC3 | 16.4 (active) |
| CCOC(=O)c1cn(-c2cccc(F)c2)nn1 | -1.61 |
| CC12CC3(C)CC(C)(C1)CC(C(=O)NC(C)(C)CO)(C2)C3 | -1.12 |
